Screens as filed in PubChem BioAssay.
The entries come from a sample that favours hits as a whole.
Tg IFNy HTS – blocks Toxoplasma gondii growth in the presence of IFN-gamma; Toxoplasma gondii growth in IFN-gamma-treated host cells; stronger effect = lower value; activity change, negative = inhibition, % (concentration not given with the values); 3.8% of 69,000 active; AID 1259416; in the data active = activity change below about -70%, passing the limit was not always enough;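 also: host cells are HeLa cells infected with Toxoplasma gondii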
Numbers without * were called inactive; i = inactive; ! = not confirmed by another sample.

SMILES	Tg IFNy HTS
CNc1nc(C(=O)N[C@@H]2CC[C@@H](N)C2)cs1	4.4
CN1CCN(CCCN(C)CC(C)(C)c2ccc(Cl)cc2)CC1	-9.2
CCc1ncnc2c1CCN(C(=O)c1ccc3[nH]ccc3c1)CC2	-0.5
Clc1ccccc1CNc1nc(-c2nnc(-c3ccccc3)o2)nc2ccccc12	-48.7
COc1cccnc1C(=O)N1CCOC(c2ccc(Cl)c(Cl)c2)C1 (centres undefined)	-6.2
COc1cccc(-c2nc(Cn3ccn4nc(-c5ccc(F)cc5)cc4c3=O)c(C)o2)c1OC	66.0
Cc1cc(CN(C)CC(=O)NCCc2cccc(Cl)c2)n[nH]1	-0.1
N#Cc1c(N2C[C@@H]3NCCO[C@H]3C2)c(F)cc2c(=O)c(C(=O)O)cn(C3CC3)c12	-86.2*
CS(=O)(=O)NC1CC2(CCN(C(=O)c3ccsc3)CC2)C1	288.4
CCCCOc1ccc(-c2cc3c(=O)n(Cc4nc(-c5ccc(C)cc5)oc4C)ccn3n2)cc1	-56.2
Cc1oc(-c2ccccc2Cl)cc1C(=O)N1CCNC(=O)CC1	-31.4
CC(C)c1ccc(Nc2ncc(C(=O)OCc3ccco3)c(C(F)(F)F)n2)cc1	35.5
Cc1c(Cl)cccc1NC(=O)Cn1c(=O)cc(C(=O)N(C)C)c2ccccc21	6.2
CC(C)[C@H](N)C(=O)OCCOCn1cnc2c(=O)[nH]c(N)nc21	2.5
COc1ccc(-c2nc3c(s2)CN(S(=O)(=O)c2ccc(Cl)cc2)CC3)cc1	16.4
COc1ccc(-c2cc(-c3cc(=O)[nH]c(-c4cccnc4)n3)no2)cc1	126.2
COc1ccc(C(=O)N2CCC3(CC2)Nc2ccccc2-n2cccc23)cc1	-10.7
CCCCCS(=O)(=O)CCCCCCCCCCn1c(-c2ccc(O)cc2)c(C)c2cc(O)ccc21	-78.7*
c1ccc(CNc2cc(-c3nccc4occc34)c3cc[nH]c3n2)nc1	12.3
O=C(Nc1ccc(F)cc1)N1CC[C@H]2CC[C@@H](C1)N2	1.2
CC1=C(C(=O)NCCN2CCC(Cc3ccccc3)CC2)C2(CCCCC2)OC1=O	-83.9*
Cc1ccc(-c2nc(CSc3nc4c(c(=O)[nH]3)CN(Cc3ccc(Cl)cc3)CC4)c(C)o2)cc1	-22.5
Cc1cc(C)cc(S(=O)(=O)N2CCC3(CC2)NCCN=C3NCc2ccc(C(F)(F)F)cc2)c1	-51.9
c1cc(Cn2ccnc2-c2cnc[nH]2)c2cc[nH]c2c1	50.7
COc1ccc(-c2nc(CCNC(=O)c3ccc(C(F)(F)F)cc3)cs2)cc1	i
SMILES	Tg IFNy HTS
CN(C)c1ccc(-c2nc3c([nH]2)c(=O)n(C)c(=O)n3C)cc1	27.9
CN1C(=O)c2cc(NC(=O)Cc3cccs3)ccc2OC[C@H]2O[C@@H](CC(=O)NCC3CCCCC3)CC[C@@H]21	-23.2
Cc1cc2oc(=O)cc(C)c2cc1NC(=O)c1cnc(CN2CCCC2)s1	8.5
CC1=C(C(=O)NCC(C)c2ccccc2)C2(CCN(S(C)(=O)=O)CC2)OC1=O (centres undefined)	40.2
COc1ccc2c3c(n(C)c2c1)[C@H](CO)N(C(=O)Nc1ccc(F)cc1)CC31CCN(S(=O)(=O)c2cccc(C)c2)CC1	-74.1*
COc1nc(N)nc2c1ncn2[C@@H]1O[C@H](CO)[C@@H](O)[C@@H]1O	14.4
COc1ccccc1-c1nc(CN(c2ccccc2OC)S(=O)(=O)c2ccccc2C)c(C)o1	-55.4
O=C1C(=O)N(Cc2ccc(Cl)c(Cl)c2)c2ccccc21	20.2
CCOc1ccc(S(=O)(=O)N2CCc3nc(-c4cccc(OC)c4)sc3C2)cc1	-23.3
CN(Cc1ccccn1)C(=O)C1=NOC2(CCN(S(=O)(=O)c3cccc(F)c3)C2)C1 (centres undefined)	-80.6*
COc1ccc(-c2nnc3sc(C4COc5ccccc5O4)nn23)cc1OC (centres undefined)	-40.7
N#C/C(=C/c1ccc(O)c(O)c1)C(=O)NCCCc1ccccc1	3.4
Cn1c(C(=O)NCc2cccc(F)c2)nc2c1CCN(S(C)(=O)=O)C2	-8.8
Cc1ccc(Nc2nc(C(=O)Nc3cccc(C)c3)nc3ccccc23)cc1	-63.5
Cc1csc(-c2sc3ccccc3c2O)n1	-27.5
COc1ccc(N(Cc2nc(-c3ccccc3OC)oc2C)S(=O)(=O)c2ccc(OC)cc2)cc1	-3.4
CCOc1ccc(S(=O)(=O)N2CCc3nc(-c4ccc(OC)cc4)sc3C2)cc1	42.2
Cc1ccc(C)c(CNC(=O)c2ccc(-c3nc(CN4CCN(c5ccccc5)CC4)c(C)o3)cc2)c1	-79.4*
CCCCS(=O)(=O)N1CCC2(CC1)CCn1c(-c3ccc(C(N)=O)cc3)cnc12	-5.4
O=C(COc1cccc(Cl)c1)Nc1cccc2nonc12	-5.1
COc1ccc(C2CC(=O)Nc3c2c(C)nn3-c2ccc(C)cc2)cn1 (centres undefined)	-51.1
CC(C)(C)c1nc(-c2ccc(C(F)(F)F)cc2)c2c(C(F)(F)F)cccc2n1	28.3
Clc1cccc(-c2nnc(-c3nc(N4CCOCC4)c4ccccc4n3)o2)c1	11.3
Cc1ccc2oc(=O)n(CCC(=O)N3CCN4CCNC(=O)C4C3)c2c1 (centres undefined)	-38.2
CCC(C)[C@H]1O[C@]2(CC[C@@H]1C)C[C@@H]1C[C@@H](C/C=C(\C)[C@@H](OC3C[C@H](OC)C(O[C@H]4C[C@H](OC)[C@@H](O)[C@H](C)O4)[C@H](C)O3)[C@@H](C)/C=C/C=C3\CO[C@@H]4[C@H](O)C(C)=C[C@@H](C(=O)O1)[C@]34O)O2 (some centres undefined)	-80.0*
SMILES	Tg IFNy HTS
CC(C)Oc1ccc(NC(=O)c2cc(-c3cn(-c4ccccn4)cn3)n3ccccc23)cc1	383.0
COc1ccc(CN2CCCC2)cc1Oc1ncc(C(F)(F)F)cc1Cl	-44.3
CCCS(=O)(=O)c1ccc2nc(NC(=O)OC)[nH]c2c1	-47.2
c1ccc(-c2nc3ccccc3[nH]2)cc1	167.0
CCOC(=O)c1[nH]c(C)c(S(=O)(=O)NC2CCCCNC2=O)c1C (centres undefined)	-95.1*
Cc1cc2oc(=O)cc(C)c2cc1NC(=O)C1CC(C(C)C)=NO1 (centres undefined)	9.4
CC1c2snnc2-c2cc(Cl)ccc2S1(=O)=O (centres undefined)	-102.5*
CCOC(=O)c1c(NC(=O)C2CC(=O)OC23CCCCC3)sc2c1CC(C)(C)OC2 (centres undefined)	-96.0*
Cc1c(C)c(C)c2[nH]c(-c3ccc4c(c3)OCO4)nc2c1C	-95.4*
CCn1c(=O)/c(=C2/Sc3ccc(OC)cc3N2C)s/c1=C1/C(=O)N(C)C(=S)N1C	-77.8*
O=C(NC1CCCC1)N1CC[C@H]2CN(Cc3cccc(Cl)c3)S(=O)(=O)[C@@H]2CC1	-27.7
O=C(c1ccoc1)N1CCCn2c(nc(Cn3cncn3)cc2=O)C1	-8.7
CCCn1cnnc1Cn1cnc(-c2ccccc2)c1-c1cn(CC)nc1C	-1.9
Cc1cc2cc(NC(=O)c3ccc(-n4cnnc4)cc3)cc(Cl)c2o1	-9.0
Cc1ccc(C)c(C(=O)N2CCn3nc(C(=O)NCCO)cc3C2)c1	37.7
O=C(CCC(=O)N1CC(=O)Nc2ccccc21)Nc1cccc(-n2cccn2)c1	0.6
CCc1ccc(S(=O)(=O)Nc2ccc3c(c2)CCC(=O)N3CC(C)C)cc1	-90.4*
FC(F)(F)CCc1ccnc(NCc2csc(-c3ncccn3)n2)n1	3.4
Cc1ccc(-c2nc(C)c(CCNC(=O)C(=O)Nc3ccc(Cl)cc3)s2)cc1	83.4
COc1ccc(-c2nc3c(s2)CN(S(=O)(=O)c2cc(OC)ccc2OC)CC3)cc1	-120.3*
COc1ccc(C#Cc2cccc(-c3nc(C(=O)Nc4ccc(-c5ccccc5)cc4)cc4c3[C@@H](CCO)N(S(=O)C(C)(C)C)C4)c2)cc1OC (some centres undefined)	-71.2*
O=C(c1cccs1)N1C[C@H](Oc2cccnc2)[C@@H]2OCCC[C@@H]21	-2.7
COc1ccc(CCNC(=O)c2nnn(Cc3nc(-c4ccc(C)cc4)oc3C)c2C)cc1OC	16.5
Cc1ccc(C2c3[nH]c4ccccc4c3CCN2C(=O)c2ccc(N(C)C)cc2)cc1 (centres undefined)	-118.7*
